Results published in PubChem BioAssay (NCI).
The panel holds about 79,000 compounds, 15% with a hit somewhere; the sample as a whole holds those more often. Values without a mark were called inactive. Activity calls are given as the source filed them. No stated cut-off is given here; in the data, active means growth inhibition above about 70%; inactive means the rest.

Tests used:
[1] = NCI Yeast Anticancer Drug Screen. Data for the rad50 strain (AID 155);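 further: 0% = growth of vehicle-only cultures of the same strain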; settings: S. cerevisiae rad50 strain growth inhibition; at 50.0 µM; stronger effect = higher value
Method in brief: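 Cells are treated with compound, grown, and their growth is then scored against vehicle-only cultures of the same repair-deficient yeast strain.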

[2] = NCI Yeast Anticancer Drug Screen. Data for the mec2-1 strain (AID 157); settings: S. cerevisiae mec2-1 strain, at 50.0 µM, stronger effect = higher value
Method in brief: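 Each compound was tested on mec2-1 yeast, a strain altered in DNA damage repair or cell cycle control. Growth inhibition is reported relative to vehicle.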

[3] = NCI Yeast Anticancer Drug Screen. Data for the sgs1 mgt1 strain (AID 161);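 further: 0% = growth of cultures given vehicle only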; settings: S. cerevisiae sgs1 mgt1 strain, at 50.0 µM, stronger effect = higher value
Method in brief: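 Test agents were incubated with a DNA-repair-mutant yeast strain. Growth was then read and compared against vehicle-treated controls.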

[4] = NCI Yeast Anticancer Drug Screen. Data for the cln2 rad14 strain (AID 165);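 further: 0% = growth equal to vehicle treated cultures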; settings: S. cerevisiae cln2 rad14 strain, at 50.0 µM, stronger effect = higher value
Method in brief: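 Test compounds were added to cln2 rad14 yeast cultures; inhibition of growth was then determined by comparison with vehicle treatment.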

[5] = NCI Yeast Anticancer Drug Screen. Data for the bub3 strain (AID 167); settings: S. cerevisiae bub3 mutant strain, at 50.0 µM, stronger effect = higher value
Method in brief: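 Part of a panel of yeast mutants defective in DNA damage repair or cell cycle regulation. Each strain is grown with compound, and inhibition is calculated relative to solvent-treated cultures.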

[6] = NCI Yeast Anticancer Drug Screen. Data for the mlh1 rad18 strain (AID 175); settings: S. cerevisiae mlh1 rad18 strain growth inhibition; at 50.0 µM; stronger effect = higher value
Method in brief: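 Inhibition values reflect reduced growth of mutant yeast versus vehicle-treated controls following compound exposure; the mutations affect DNA damage repair.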

Row | SMILES | growth inhibition [1] | growth inhibition [2] | growth inhibition [3] [%] | growth inhibition [4] | growth inhibition [5] | growth inhibition [6]
1 | CC(=O)NCCCCN(CCCNC(C)=O)C(=O)CNS(=O)(=O)c1cccc2c(N(C)C)cccc12 | -11.2% | -17.1% | 16.2 | 2% | 17.6% | -8.65%
2 | COc1cc(C(=O)Oc2c(C(C)=O)sc3c2c(=O)n(-c2ccccc2)c(=S)n3-c2ccccc2)cc(OC)c1OC | 19.7% | -5.8% | 8.45 | -13.7% | 17.9% | 22.5%
3 | CCNc1ccc(S(=O)(=O)O)cc1C(=O)O | 0.45% | 4.05% | 0 | -11.8% | 1.25% | -4.6%
4 | CC(C)OC(=O)N1CCCC1 | 12% | 13.8% | 6.05 | -20% | 13.9% | -17.4%
5 | O=C(O)c1cscc1-c1ccccc1 | 2.5% | -0.05% | -6.9 | -19.9% | -12.1% | 3.6%
6 | O=C1C(CO)=C[C@H](O)[C@H]2O[C@@H]12 | -4.3% | 0.3% | -9.45 | 7.85% | 8.65% | -29.4%
7 | COc1ccc(CC(=O)c2c(O)c3c(c(CC=C(C)C)c2OC)OC(C)(C)C=C3)cc1 | 22.4% | -26.3% | -14.8 | 4.15% | -2.75% | 14.2%
8 | COc1ccc(C(CCl)(CCl)c2ccc(OC)cc2)cc1 | 11.8% | -40% | 4.35 | 15.3% | 31.6% | -9.9%
9 | O=C(O)CCCN1CCCCC1 | -22.1% | -32.4% | -30.2 | -4.7% | -63.9% | 8.8%
10 | Cc1ccc(CSC(=S)NNc2ccccc2)cc1C | -28.6% | -44.3% | -2.15 | -13.6% | -32.6% | -35.8%
11 | Cc1cccc2nc(-c3ccccn3)n(CCc3ccccn3)c12 | -5.2% | 5.35% | 1.65 | -18.5% | -8.2% | 17.2%
12 | COc1ccc2c(c1)C13CCCC(C)(C(=O)NC1)C3CC2 (stereo not drawn) | -0.15% | -17.6% | -16.3 | 9% | 2.35% | -11.7%
13 | Nc1cnccn1 | 1.55% | 4.1% | 0.75 | -4.3% | 9.3% | -10.6%
14 | COCC12CC(CC1=O)C1C2ON2c3ccccc3C(=O)C12c1ccccc1 (stereo not drawn) | 50.9% | -8.25% | 36.8 | 37.8% | 26.9% | 18.6%
15 | O=C(NO)c1ccc(O)c(O)c1 | 2.1% | 14.4% | 5.55 | -8.25% | -8.45% | -39%
16 | Cc1nc2ccccc2nc1CC(=N)c1ccccc1 | 24.2% | 15.8% | -5.85 | 5.1% | 35.7% | 17.8%
17 | NS(=O)(=O)c1ccccc1 | 25.2% | 18.9% | 7.95 | -28.4% | 12.4% | 15.4%
18 | COC(C)CCOC(=O)c1ccccc1C (stereo not drawn) | 10% | -6.1% | 0.8 | -21.8% | 24.9% | 3.2%
19 | NCCCCCC(N)=O | 45% | 32.5% | 38.8 | 21.2% | 33.5% | 33.1%

Row | SMILES | growth inhibition [1] | growth inhibition [2] | growth inhibition [3] [%] | growth inhibition [4] | growth inhibition [5] | growth inhibition [6]
20 | Cc1ccc2sc3cc(=O)cc(C)c-3nc2c1 | 14.7% | 0.7% | -15.1 | 8.35% | 38.4% | 25.4%
21 | CC1=C(C(=O)CC(=O)C(=O)Nc2ccc(C)cc2C)Sc2ccccc2N1 | -1.55% | -20.9% | -33 | -9.8% | 6.2% | 24.6%
22 | OCC1OC(O)CC1O (stereo not drawn) | -15.2% | -10.5% | -3.9 | 9.05% | -5.75% | -0.05%
23 | CC1(C)OCC(C2OC3OC(C)(C)OC3/C2=N/NC(=O)c2cc3cc(OCc4ccccc4)ccc3[nH]2)O1 (stereo not drawn) | 82.5% (active) | 90.8% (active) | 39.6 | 92.2% (active) | 84.3% (active) | 86% (active)
24 | CC(=O)N/C(=C\c1ccc(Cc2nc3c([nH]2)C(=O)c2ccccc2C3=O)cc1)c1nc2c([nH]1)C(=O)c1ccccc1C2=O | -7.5% | 12.4% | 11.1 | 23.7% | 15.2% | 33.1%
25 | CC1=NN(c2ccccc2)C(=O)/C1=C\c1ccc([N+](=O)[O-])cc1 | 25.9% | 29.1% | 28.4 | 18.9% | 18.4% | 19.5%
26 | CC(=O)OCC1OC(OC(C)=O)C(NC(=S)N(C)N=O)C(OC(C)=O)C1OC(C)=O (stereo not drawn) | 0.65% | -8.4% | -16.9 | 12.4% | -19.3% | -40.3%
27 | CCOC(=O)c1nc2ccccc2nc1NCc1ccc(OC)c(OC)c1 | 0.65% | 13.1% | -7.75 | 19.7% | -0.05% | -11.4%
28 | Cc1cc(NN)c2cc3c(cc2n1)OCO3 | 12.4% | -2.6% | 5.05 | -46% | -5.7% | 24.1%
29 | Cc1ccc(C(=O)C2=CN=C3C(=O)N(c4ccccc4)N(C)C3(C)C2=N)cc1 (stereo not drawn) | -4.65% | 36.7% | 11.2 | 1.1% | 4.9% | 36.1%
30 | Nc1ncnc2scnc12 | 14.4% | -0.55% | -8.5 | 0.9% | -3.25% | 1.65%
31 | Oc1cc(O)cc(/C=C/c2ccc(O)c(O)c2)c1 | 5.2% | -2.35% | 6 | 5.95% | 18.4% | 18.6%
32 | CCCCCCCCCCCCCCCCCCC1=C(O)C(=O)C=C(OC)C1=O | 18.2% | -6.5% | -3.05 | -2.4% | 4.4% | 8.75%
33 | CCOC(=O)c1ccc(NC(=O)Nc2cc(Cl)ccc2OC)cc1 | 4% | 46.1% | 21 | -2.9% | 34% | 19.7%
34 | CCn1c2ccc(N=C=O)cc2c2c3[nH]c(=O)c4cccn4c3ccc21 | -30.9% | 10.2% | -9.4 | 0.55% | -1.8% | 1.25%
35 | CC(=O)C(C)(C)OC(=O)COc1ccc(Cl)cc1 | -39% | -2.75% | -9.45 | 43.4% | 32.3% | -24.6%
36 | CCOC(=O)NC(=O)c1cn(CCCCCCOC(=O)NCCCCCCNC(=O)OCCCCCCn2cc(C(=O)NC(=O)OCC)c(=O)[nH]c2=O)c(=O)[nH]c1=O | 32% | 14.6% | 27.8 | 28.8% | 13.4% | 28.4%
37 | NC(CO)CSCc1ccccc1 (stereo not drawn) | 1.65% | 1.6% | 11.6 | -4.4% | 13.3% | -0.65%
38 | CC(C)(C)OC(=O)N1CCCC1C(=O)Oc1ccc([N+](=O)[O-])cc1 (stereo not drawn) | 31.6% | 19.4% | 11.4 | 3.55% | 6.25% | 58.5%
